Assay results: PubChem BioAssay (NCI)
Several values for one entry are separate records, joined by “and”; a condition that tells them apart may be missing. Identical values can stand only once. Compounds without any hit were thinned out: in the full panel of roughly 83,000, 20% have a hit.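 The endpoint reported here, percent growth, reads 100 for growth as untreated, 0 for no net growth and -100 for all cells dead.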

Experiments:
Assay in all cases: NCI-60 one-dose screen, 48 h (100 = growth as untreated, 0 = no growth, -100 = all killed)
Conditions in all cases: 10 µM unless noted; active means growth percent below 10; inactive means the rest
[1] = system: NCI-H23 lung
[2] = system: NCI-H226 lung
[3] = system: NCI-H322M lung
[4] = system: HOP-62 NSCLC
[5] = system: NCI-H460 lung
[6] = system: HOP-92 NSCLC
[7] = system: NCI-H522 lung
[8] = system: A549/ATCC NSCLC
[9] = system: 786-0 renal
[10] = system: COLO 205 colon
[11] = system: DU-145 prostate
[12] = system: K-562 leukemia
[13] = system: MALME-3M melanoma
[14] = system: MDA-MB-231 breast
[15] = system: RXF 393 renal
[16] = system: SF-268 CNS
[17] = system: SF-295 CNS
[18] = system: SF-539 CNS
[19] = system: UACC-257 melanoma
[20] = system: M14 melanoma

Measured: growth

CN(C)CC(CN(C)C)C(O)c1ccccc1 (stereo not given)
inactive: [1] 106% | [2] 96.6% | [3] 103% | [4] 91.4% | [5] 112% | [6] 97.9% | [7] 76.4% | [8] 91.5% | [9] 96.6% | [10] 110% | [11] 110% | [12] 94.5% | [13] 105% | [14] 114% | [15] 110% | [16] 99% | [17] 96.9% | [18] 90.7% | [19] 102% | [20] 96.4%

CC(=O)Oc1cc(C)c(OC(C)=O)c(C)c1C
inactive: [1] 97.3% | [2] 101% | [3] 112% | [4] 102% | [5] 105% | [6] 112% | [7] 103% | [8] 107% | [9] 108% | [10] 121% | [11] 105% | [12] 90.9% | [13] 91.4% | [14] 91.4% | [15] 125% | [16] 107% | [17] 107% | [18] 101% | [19] 105% | [20] 112%

O=C(c1ccc(Cl)cc1)C1C(c2ccccc2)C1[N+](=O)[O-] (stereo not given)
inactive: [1] 84.6% | [2] 97.2% | [3] 89.8% | [4] 98% | [5] 104% | [6] 80.9% | [7] 101% | [8] 98.6% | [9] 98.8% | [10] 111% | [11] 105% | [12] 92.7% | [13] 104% | [14] 91.2% | [15] 106% | [16] 98.1% | [17] 103% | [18] 103% | [19] 105% | [20] 102%

C#CCOC(=O)C(N)CS (stereo not given)
inactive: [1] 109% | [2] 99.9% | [3] 97.6% | [4] 93.2% | [5] 103% | [6] 93.9% | [7] 111% | [8] 118% | [9] 106% | [10] 106% | [11] 113% | [12] 102% | [13] 96.6% | [14] 84.2% | [15] 106% | [16] 96.4% | [17] 96.5% | [18] 86.6% | [19] 107% | [20] 97.1%

Clc1ccc2sc(-c3ccccc3)nc2c1
inactive: [1] 101% | [2] 82.2% | [3] 102% | [4] 74.5% | [5] 80% | [6] 105% | [7] 82.5% | [8] 71.4% | [9] 108% | [10] 115% | [11] 113% | [12] 92.9% | [13] 104% | [14] 80.3% | [15] 103% | [16] 96% | [17] 100% | [18] 95.5% | [19] 65.6% | [20] 102%

CCN(CC)C(=S)SCCO
inactive: [1] 93.3% | [2] 99.3% | [3] 97.1% | [4] 104% | [5] 104% | [6] 109% | [7] 95.5% | [8] 99.3% | [9] 104% | [10] 114% | [11] 107% | [12] 97% | [13] 99.7% | [14] 101% | [15] 106% | [16] 102% | [17] 106% | [18] 102% | [19] 96.3% | [20] 106%

O=COCCCc1ccccc1
inactive: [1] 109% | [2] 95.4% | [3] 104% | [4] 86.4% | [5] 107% | [6] 84.9% | [7] 80.5% | [8] 83.7% | [9] 105% | [10] 106% | [11] 112% | [12] 104% | [13] 106% | [14] 100% | [15] 108% | [16] 103% | [17] 106% | [18] 102% | [19] 86.5% | [20] 105%

CC1(CO)CCCC1NCCNC1CCCC1(C)CO (stereo not given)
inactive: [1] 109% and 107% | [2] 99.5% and 102% | [3] 139% and 98.2% | [4] 109% and 100% | [5] 104% and 112% | [6] 82.8% and 101% | [7] 94.3% | [8] 105% and 104% | [9] 101% and 102% | [10] 114% and 103% | [11] 120% and 88.9% | [12] 110% and 99% | [13] 116% and 103% | [14] 92.2% and 113% | [15] 109% and 119% | [16] 115% and 105% | [17] 94.9% and 105% | [18] 103% and 105% | [19] 100% | [20] 96.7% and 103%

O=c1[nH]nnc2cc(Cl)ccc12
inactive: [1] 94.4% and 92.2% | [2] 104% and 93.2% | [3] 110% and 115% | [4] 105% and 89.1% | [5] 114% and 101% | [6] 109% | [7] 103% and 106% | [8] 101% | [9] 117% and 94.5% | [10] 112% and 117% | [11] 108% and 114% | [12] 119% and 98.3% | [13] 124% and 113% | [14] 105% and 97.6% | [15] 119% and 111% | [16] 101% and 95.4% | [17] 103% | [18] 104% and 106% | [19] 98.6% and 105% | [20] 105%

CCOC(=O)C1=C(C)NC(C)=C(C(=O)OCC)C1
inactive: [1] 103% and 92.2% | [2] 96.7% and 96.4% | [3] 108% and 102% | [4] 117% and 91.3% | [5] 107% and 98.2% | [6] 79.2% and 89.5% | [7] 104% and 106% | [8] 104% and 99% | [9] 117% and 87.5% | [10] 126% and 96.4% | [11] 109% and 110% | [12] 127% and 110% | [13] 110% and 99.7% | [14] 93.5% and 117% | [15] 103% | [16] 104% and 111% | [17] 82.6% and 95.7% | [18] 90.8% and 95.6% | [19] 105% and 102% | [20] 162% and 98%

C/C=C(/C(=O)NC(N)=O)C(C)C
inactive: [1] 104% | [2] 116% | [3] 109% | [4] 111% | [5] 100% | [6] 94.5% | [7] 108% | [8] 97.7% | [9] 96.9% | [10] 97.5% | [11] 105% | [12] 109% | [13] 106% | [14] 114% | [15] 171% | [16] 87.2% | [17] 108% | [18] 115% | [19] 104% | [20] 93.9%
